# Experimental data reported in PubChem BioAssay (Tox21).
# Unmarked numbers belong to inactive results. Inconclusive results are not listed. Entries that show only a call come without a potency. Activity calls are given as the source filed them. Unless noted, the call rests on the fitted dose curve; in most records, active means well fitted curve in the direction sought with a large enough effect in the repeat runs; inconclusive means weak or mixed curves; inactive means no such curve, though single readings can be large; an effect the other way counts as inactive or inconclusive.
# What was measured:
# [1] = qHTS assay for small molecule agonists of the p53 signaling pathway (AID 651631; calls by dose curve; further: nearly all actives have a fitted effect of over 15% in size; further: potency means the concentration at half of the fitted maximal effect)
# Procedure, shortened: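 Stably transfected HCT-116 cells (beta-lactamase behind p53 response elements) get compounds after a 5 h settling period; 16 h later at 37 °C, FRET substrate is loaded and fluorescence read after 2 h.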
# [2] = qHTS assay for small molecules that induce genotoxicity in human embryonic kidney cells expressing luciferase-tagged ATAD5 (AID 651632); further: nearly all actives have a fitted effect of over 15% in size
# Procedure, shortened: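 Reporter cells (HEK293T) express luciferase-tagged ATAD5, a protein that accumulates after DNA damage. Treat 16 hr at 37C/5% CO2, add Amplite, wait 30 min at RT, and read luminescence.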
# [3] = qHTS assay for small molecule agonists of the p53 signaling pathway - cell viability (AID 651633; calls by dose curve;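 further: p53RE-bla HCT reporter cells with a stable beta-lactamase p53 reporter; series mostly up to about 83 µM; nearly all actives have a fitted effect of over 30% in size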)
# Procedure, shortened: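 p53RE-bla cells were treated with compound for 16 hours at 37 C. Cytotoxicity was then measured as CellTiter-Glo luminescence after 30 min at room temperature.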
# [4] = qHTS assay for small molecule disruptors of the mitochondrial membrane potential - cell viability (AID 720634; calls by dose curve;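 further: human HepG2 liver cancer cells; series mostly up to about 83 µM; nearly all actives have a fitted effect of over 20% in size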)
# Procedure, shortened: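 Measuring cytotoxicity alongside mitochondrial potential, the screen quantified ATP by luminescence in HepG2 cells after 1 hr compound incubation and a 30 min room-temperature CellTiter-Glo step.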
# [5] = qHTS assay for small molecule disruptors of the mitochondrial membrane potential (AID 720635)
# Procedure, shortened: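 HepG2 cells exposed to compound 1 hr at 37C, then Mito-MPS dye 30 min. Ratio read of aggregate (540/590 nm) versus monomer (490/535 nm) fluorescence.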
# [6] = qHTS assay to test for compound auto fluorescence at 535 nm (green) in HepG2 cells (AID 720675)
# [7] = qHTS assay to test for compound auto fluorescence at 460 nm (blue) in HEK293 cells (AID 720678)
# Procedure, shortened: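 HEK293 cells (2,000/well, medium with 10% dialyzed FBS) attached 4-5 hr, then exposed to compound overnight at 37C, 5% CO2. Blue fluorescence read at 405/460 nm, with triamterene as reference fluorophore.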
# [8] = qHTS assay to test for compound auto fluorescence at 590 nm (red) in HEK293 cells (AID 720679)
# Procedure, shortened: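 HEK293 cells (2,000/well, 10% dialyzed FBS) attached 4-5 hr, then dosed with compound or DMSO and incubated overnight at 37C, 5% CO2. Red fluorescence read at 540/590 nm, Rose Bengal sodium as reference fluorophore.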
# [9] = qHTS assay to test for compound auto fluorescence at 535 nm (green) in HEK293 cells (AID 720680)
# [10] = qHTS assay to test for compound auto fluorescence at 460 nm (blue) in HEK293 cell free culture (AID 720681)
# Procedure, shortened: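 Compounds were added to cell-free DMEM with 10% FBS and fluorescence read directly. The blue channel used 405 nm excitation and 460 nm emission, with triamterene as the reference fluorophore.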
# [11] = qHTS assay to test for compound auto fluorescence at 535 nm (green) in HEK293 cell free culture (AID 720682)
# Procedure, shortened: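 Using fluorescein as calibrant, autofluorescence was quantified at 485/535 nm in cell-free DMEM containing 10% FBS after pintool addition of compound or vehicle.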
# [12] = qHTS assay to test for compound auto fluorescence at 590 nm (red) in HEK293 cell free culture (AID 720683)
# Procedure, shortened: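 Cell-free wells of DMEM with 10% FBS received compound, and intrinsic fluorescence was read at excitation/emission 540/590 nm. Values expressed as equivalence to Rose Bengal sodium.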
# [13] = qHTS assay to test for compound auto fluorescence at 460 nm (blue) in HepG2 cell free culture (AID 720685)
# Procedure, shortened: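 Compound (23 nL) or DMSO pinned into cell-free MEM with 10% FBS; blue fluorescence read at 405/460 nm excitation/emission, expressed as auto-fluorescence equivalency to triamterene.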
# [14] = qHTS assay to test for compound auto fluorescence at 535 nm (green) in HepG2 cell free culture (AID 720686)
# [15] = qHTS assay to test for compound auto fluorescence at 460 nm (blue) in HepG2 cells (AID 720687)
# Procedure, shortened: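 HepG2 cells in MEM with 10% FBS, attached overnight at 37 C, were exposed to compound or DMSO for 1 hr at 37 C, 5% CO2. Blue fluorescence was read at 405/460 nm, with triamterene as reference fluorophore.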
# [16] = target: Glucocorticoid receptor (Homo sapiens) (UniProt P04150); experiment: qHTS assay to identify small molecule antagonists of the glucocorticoid receptor (GR) signaling pathway (AID 720692; active means well fitted inhibition curve with a large enough effect in the signal ratio in the repeat runs, not every such curve was filed as active; the % refers to the signal ratio)
# Procedure, shortened: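 Dexamethasone (5 nM final) stimulated a stably integrated GRE-beta-lactamase reporter in HeLa cells during 18 h co-incubation with compounds; signal was quantified as fluorescence intensity of B/G FRET substrate after 2 h.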
# [17] = qHTS assay for small molecules that induce genotoxicity in human embryonic kidney cells expressing luciferase-tagged ATAD5 - cell viability (AID 651634; calls by dose curve; further: nearly all actives have a fitted effect of over 25% in size)
# Procedure, shortened: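 Seeding of 2,000 HEK293T ATAD5-luciferase cells per well preceded pin-tool compound transfer. Plates sat 15.5 hr at 37C under 5% CO2, then fluorescence was read after 30 min with CellTiter-Fluor.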
# [18] = qHTS assay to test for compound auto fluorescence at 590 nm (red) in HepG2 cell free culture (AID 720684)
# Procedure, shortened: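 Compound was pinned into wells holding MEM with 10% FBS and no cells, and red fluorescence was read at Ex/Em 540/590 nm. Signal is expressed as auto fluorescence equivalency relative to Rose Bengal sodium.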
# [19] = qHTS assay to test for compound auto fluorescence at 590 nm (red) in HepG2 cells (AID 720674)
# Procedure, shortened: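 Fluorescence at 590 nm emission following 540 nm excitation was recorded from HepG2 wells one hour after compound transfer, with DMSO-only wells as vehicle and Rose Bengal sodium equivalency as the scale.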
# [20] = target: Glucocorticoid receptor (Homo sapiens) (UniProt P04150); experiment: qHTS assay to identify small molecule agonists of the glucocorticoid receptor (GR) signaling pathway (AID 720691; active means well fitted activation curve with a large enough effect in the signal ratio in the repeat runs, not every such curve was filed as active; the % refers to the signal ratio)
# Procedure, shortened: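 Reporter read-out: fluorescence intensity following 2 h room-temperature LiveBLAzer B/G FRET substrate loading. Prior step: GR-bla HeLa cells held 4 h, then treated 18 h at 37 C.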
# Glucocorticoid receptor (Homo sapiens), sequence (P04150 whole entry, looked up): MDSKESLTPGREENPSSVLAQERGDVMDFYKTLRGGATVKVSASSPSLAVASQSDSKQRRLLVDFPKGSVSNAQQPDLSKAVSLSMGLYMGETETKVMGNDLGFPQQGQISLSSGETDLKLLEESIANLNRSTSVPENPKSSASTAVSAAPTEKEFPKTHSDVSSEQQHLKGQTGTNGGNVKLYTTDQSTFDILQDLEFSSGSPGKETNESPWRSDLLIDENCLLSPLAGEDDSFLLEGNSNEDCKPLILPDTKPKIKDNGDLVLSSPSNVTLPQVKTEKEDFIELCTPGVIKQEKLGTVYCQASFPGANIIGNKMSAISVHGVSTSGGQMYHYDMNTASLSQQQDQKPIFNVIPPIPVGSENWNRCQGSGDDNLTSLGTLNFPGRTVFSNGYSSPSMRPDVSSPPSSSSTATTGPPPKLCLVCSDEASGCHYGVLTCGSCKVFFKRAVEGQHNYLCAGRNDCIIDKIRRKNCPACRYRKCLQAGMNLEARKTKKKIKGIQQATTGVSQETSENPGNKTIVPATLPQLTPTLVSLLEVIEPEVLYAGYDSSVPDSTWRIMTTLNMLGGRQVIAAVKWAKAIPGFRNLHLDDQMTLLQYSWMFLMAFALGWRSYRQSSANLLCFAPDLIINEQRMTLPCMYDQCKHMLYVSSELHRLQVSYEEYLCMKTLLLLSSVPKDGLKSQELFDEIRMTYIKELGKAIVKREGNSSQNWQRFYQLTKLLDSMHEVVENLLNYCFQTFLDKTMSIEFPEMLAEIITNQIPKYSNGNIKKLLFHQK
structure (smiles),measurement,setting,value
NCc1ccccc1,Potency,[1],inactive
same,Potency,[2],inactive
same,Potency,[3],inactive
same,Potency,[4],inactive
same,Potency,[5],inactive
same,outcome,[6],inactive
same,Potency,[7],inactive
same,outcome,[8],inactive
same,outcome,[9],inactive
same,Potency,[10],inactive
same,outcome,[11],inactive
same,outcome,[12],inactive
same,Potency,[13],inactive
same,outcome,[14],inactive
same,Potency,[15],inactive
same,Potency,[16],inactive
N#Cc1cc2ccccc2c2ccccc12,Potency,[1],inactive
same,Potency,[2],inactive
same,Potency,[3],inactive
same,Potency,[17],inactive
same,outcome,[6],inactive
same,Potency,[7],inactive
same,outcome,[8],inactive
same,outcome,[9],inactive
same,Potency,[10],inactive
same,outcome,[12],inactive
same,outcome,[18],inactive
same,Potency,[13],inactive
same,outcome,[14],inactive
same,Potency,[15],inactive
same,Potency,[16],inactive
C=C(C)C(=O)OC(C)C,Potency,[1],inactive
same,Potency,[2],inactive
same,Potency,[3],inactive
same,Potency,[4],inactive
same,outcome,[19],inactive
same,outcome,[6],inactive
same,Potency,[7],inactive
same,outcome,[8],inactive
same,outcome,[9],inactive
same,Potency,[10],inactive
same,outcome,[11],inactive
same,outcome,[12],inactive
same,outcome,[18],inactive
same,Potency,[13],inactive
same,outcome,[14],inactive
same,Potency,[15],inactive
CCC(=O)OC(C)(C)C1CC=C(C)CC1 (configuration not stated),Potency,[1],inactive
same,Potency,[2],inactive
same,Potency,[17],inactive
same,Potency,[4],inactive
same,outcome,[19],inactive
same,outcome,[6],inactive
same,Potency,[7],inactive
same,outcome,[8],inactive
same,outcome,[9],inactive
same,Potency,[10],inactive
same,outcome,[11],inactive
same,outcome,[12],inactive
same,outcome,[18],inactive
same,Potency,[13],inactive
same,Potency,[15],inactive
C#CCOC(=O)[C@@H](C)Oc1ccc(Oc2ncc(Cl)cc2F)cc1,Potency,[1],inactive
same,Potency,[2],inactive
same,Potency,[3],inactive
same,Potency,[17],inactive
same,outcome,[6],inactive
same,Potency,[7],inactive
same,outcome,[8],inactive
same,outcome,[9],inactive
same,Potency,[10],inactive
same,outcome,[11],inactive
same,outcome,[12],inactive
same,outcome,[18],inactive
same,Potency,[13],inactive
same,outcome,[14],inactive
same,Potency,[15],inactive
same,Potency,[20],inactive
CCCCCCCCCO,Potency,[1],inactive
same,Potency,[2],inactive
same,Potency,[17],inactive
same,Potency,[4],inactive
same,outcome,[19],inactive
same,outcome,[6],inactive
same,Potency,[7],inactive
same,outcome,[8],inactive
same,outcome,[9],inactive
same,Potency,[10],inactive
same,outcome,[11],inactive
same,outcome,[12],inactive
same,outcome,[18],inactive
same,Potency,[13],inactive
same,outcome,[14],inactive
same,Potency,[15],inactive
same,Potency,[20],inactive
same,Potency,[16],inactive
CC[C@]12CCCN3CCc4c(n(c5ccccc45)C(=O)C1)[C@@H]32,Potency,[1],2.54 µM (active)
same,Potency,[2],inactive
same,Potency,[3],inactive
same,Potency,[4],inactive
same,Potency,[5],inactive
same,"fluorescence, relative to Rose Bengal",[19],-0.674% [at 18.6 µM]
same,"fluorescence, % of fluorescein control",[6],0.0406% [at 18.6 µM]
same,"fluorescence, % of triamterene",[7],0.0203% [at 18.6 µM]
same,"fluorescence, % of fluorescent control",[8],0.0084% [at 18.6 µM]
same,"fluorescence, % of fluorescein",[9],0.0475% [at 18.6 µM]
same,"fluorescence, % of fluorescent control",[10],-0.0431% [at 18.6 µM]
same,"fluorescence, % of fluorescent control",[12],-0.702% [at 18.6 µM]
same,"fluorescence, % of Rose Bengal",[18],0.0021% [at 18.6 µM]
same,"fluorescence, % of fluorescent control",[13],0.043% [at 18.6 µM]
same,"fluorescence, % of fluorescein control",[14],-0.019% [at 18.6 µM]
same,"fluorescence, % of fluorescent control",[15],-0.0508% [at 18.6 µM]
